Drawing on PubChem BioAssay (NCATS), this text covers activity, negative = cell killing and Potency for 25 molecules.

Test [1] is described as follows: Drug repurposing screens with cells derived from glioblastoma tumor samples (AID 1345199). Note: nearly all actives have a fitted effect of over 40% in size. The settings on record: GBM patient neurospheres viability, ATP luminescence, 48 h. The essentials:
(§1)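 Four patient lines of CD133+ GBM neurospheres were screened at several concentrations; hits were retested in those lines plus three slower-growing GBM lines, using 48-hour treatment and ATP-based viability.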

The next test deals with astro (control astrocytes). The description is as above. The settings on record: viability, ATP luminescence, 48 h; series mostly up to 45.9 µM. The essentials: as §1
[2] abbreviates: at 46.1 µM (top of the series), tumour line C.
[3] abbreviates: at 45.9 µM (top of the series), tumour line B.
The mark [4] stands for this setting: at 45.9 µM (top of the series), tumour line D.
Where [5] appears, read: at 46 µM (top of the series), tumour line A.

Where “and” joins values, the source holds several entries; their conditions need not be identical. Equal values may be shown once. Results filed as inconclusive are left out. Values without a mark were called inactive. Calls of active or inactive are those of the source. Calls come from the whole dose curve; as a rule, active = well fitted inhibition curve with a large enough effect; inconclusive = small, poorly fitted or top-dose-only effect; inactive = flat fitted curve, though single readings scatter.
% is set by controls: 0 for no effect and ±100 for the full control effect; potency is the fitted concentration of half-maximal effect.

On to `CN1CCCN(C(c2ccccc2)c2ccc(Cl)cc2)CC1` (stereo not drawn), for which the activity, negative = cell killing in test [1] (setting [2]) is -12.3%. Besides, the Potency in test [1] (tumour line A) was 4.47 µM (active); in test [1] (tumour line B), 35.5 µM (active); in test [1] (tumour line D), 20 µM (active).
With `CN=C(N)NC(=O)Nc1c(C)cccc1C`, the results for the activity, negative = cell killing in test [1] (setting [3]), in test [1] (setting [4]) and in test [1] (setting [2]) were -6.83%, -0.753% and 0.539%, respectively. For the same molecule, the Potency in test [1] (tumour line A) was 17.8 µM (active). In addition, in the test with astro, the Potency result is “inactive”.
Turning to `C=CC[N+]1([C@H]2C[C@H]3[C@@H]4CC[C@H]5C[C@H](OC(C)=O)[C@@H](N6CCCCC6)C[C@]5(C)[C@H]4CC[C@]3(C)[C@H]2OC(=O)CC)CCCCC1`, the activity, negative = cell killing in test [1] (setting [3]) was -10%; in test [1] (setting [4]) it was -23%; in test [1] (setting [2]) it was -14.4%. Moreover, the Potency in test [1] (tumour line A) is 6.31 µM (active). Moreover, the Potency entry with astro was “inactive”.
Consider `CN1C(=O)CC(C)(c2ccccc2)C1=O` (stereo not drawn), for which the activity, negative = cell killing in test [1] (setting [3]) was -1.54%; in test [1] (setting [4]), 0.352%; in test [1] (setting [5]) it was -33.9%; in test [1] (setting [2]), -2.82%. The Potency result in the test on astro was “inactive”.
For `CC(COc1ccccc1)NN` (stereo not drawn), the activity, negative = cell killing is -5.24% in test [1] (setting [3]), 14.4% in test [1] (setting [4]), -26.7% in test [1] (setting [5]) and 4.61% in test [1] (setting [2]). Moreover, the Potency entry in the test on astro was “inactive”.
Take `CSc1ccc(/C=C2/C(C)=C(CC(=O)O)c3cc(F)ccc32)cc1`: the activity, negative = cell killing in test [1] (setting [3]) is -6.37%; in test [1] (setting [4]), -11.2%; in test [1] (setting [5]), -24%; in test [1] (setting [2]), -7.45%.
With `CC(C)(C)c1nnc(NS(=O)(=O)c2ccccc2)s1`, the activity, negative = cell killing is -2.48% in test [1] (setting [3]), -22.3% in test [1] (setting [4]), -25.7% in test [1] (setting [5]) and -15.6% in test [1] (setting [2]). The Potency result in the test with astro was “inactive”.
On the same counts, the results for `OCCc1ccccc1` are -16.7%, -5.39%, -18.5%, 13.1% and “inactive”.
On the same counts, the results for `O=C(CCCCCCCCC#CI)Oc1ccccc1` are -16.2%, -0.884%, -21.9%, -10.1% and “inactive”.
The matching figures for `OCCCc1ccccc1`: -21.4%, -9.24%, -22.3%, 2.38% and “inactive”.
As for `N[C@@H](Cc1cc(I)c(O)c(I)c1)C(=O)O`, the activity, negative = cell killing is 3.22% in test [1] (setting [3]), 2.54% in test [1] (setting [4]), 14.8% in test [1] (setting [5]) and 3.63% in test [1] (setting [2]). The Potency result in the test with astro is “inactive”.
`CN1[C@@H]2CC[C@H]1CC(NC(=O)n1c(=O)[nH]c3ccccc31)C2` (stereo partly drawn): the activity, negative = cell killing was 3.71% in test [1] (setting [3]), -10.2% in test [1] (setting [4]) and 9.49% in test [1] (setting [2]). In addition, the Potency in test [1] (tumour line A) was 28.2 µM (active). Also, in the test on astro, the Potency result is “inactive”.
With `O=C(O)CNC(=O)CNC(=O)CNC(=O)CSC(=O)c1ccccc1`, the activity, negative = cell killing in test [1] (setting [3]) was 2.75%; in test [1] (setting [4]), -4.9%; in test [1] (setting [5]), -23.1%; in test [1] (setting [2]), -10.1%. In addition, the Potency result in the test on astro is “inactive”.
The matching figures for `CO/N=C(/C(=O)N[C@@H]1C(=O)N2C(C(=O)OCOC(=O)C(C)(C)C)=C(C)CS[C@H]12)c1csc(N)n1`: -3%, 4.02%, -24.5%, 0.657% and “inactive”.
As for `C[N+](C)(C)CCO`, the activity, negative = cell killing in test [1] (setting [3]) is -20.6% and -4.58%; in test [1] (setting [4]), -15.3% and -5.56%; in test [1] (setting [5]), -28.3% and -25.4%; in test [1] (setting [2]), 20.9% and 13.7%. In the test on astro, the Potency entry is “inactive”.
Take `CC(C)OC(=O)c1cc2c(OCC(O)CNC(C)(C)C)cccc2[nH]1` (stereo not drawn): the activity, negative = cell killing in test [1] (setting [3]) was -15.9%. The Potency in test [1] (tumour line A) was 11.2 µM (active); in test [1] (tumour line D), 22.4 µM (active).
With `CCC(C(=O)NC(=O)NC(C)=O)c1ccccc1` (stereo not drawn), the activity, negative = cell killing is -11.4% in test [1] (setting [3]), -13.3% in test [1] (setting [4]), -27.9% in test [1] (setting [5]) and -4.25% in test [1] (setting [2]). Besides, in the test on astro, the Potency entry was “inactive”.
The matching figures for `CC(=O)OCC[N+](C)(C)C`: -0.685%, 1.13%, -13.5%, 18% and “inactive”.
The matching figures for `CC1CN(c2cc3c(cc2F)c(=O)c(C(=O)O)cn3-c2ccc(F)cc2F)CCN1` (stereo not drawn): -0.773%, -11%, -6.24%, -10.7% and “inactive”.
Take `CN1CCC(=C2c3ccccc3CCc3cccnc32)CC1`: the activity, negative = cell killing in test [1] (setting [3]) is -11.9%; in test [1] (setting [4]), -28.7%; in test [1] (setting [2]), -24%. In addition, the Potency in test [1] (tumour line A) was 11.2 µM (active). Also, the Potency entry in the test on astro is “inactive”.
For the molecule `CC(NN)c1ccccc1` (stereo not drawn), the activity, negative = cell killing was -17.4% in test [1] (setting [3]), -5.52% in test [1] (setting [4]), -23.7% in test [1] (setting [5]) and -0.872% in test [1] (setting [2]). For the same molecule, in the test on astro, the Potency result was “inactive”.
In the case of `Nc1ccc2cc3ccc(N)cc3nc2c1`, the activity, negative = cell killing in test [1] (setting [2]) is -19.3%. The Potency in test [1] (tumour line A) was 22.4 µM (active); in test [1] (tumour line B) it was 14.1 µM (active); in test [1] (tumour line D), 7.94 µM (active); in the test on astro, 10 µM (active).
Take `CC(=O)Oc1ccc(C2(c3ccc(OC(C)=O)cc3)Oc3ccccc3NC2=O)cc1`: the activity, negative = cell killing in test [1] (setting [3]) was -28.4%. Further, the Potency in test [1] (tumour line A) is 22.4 µM (active).
As for `Nc1c[n+](N2CCOCC2)no1`, the activity, negative = cell killing is 3.67% in test [1] (setting [3]), -1.79% in test [1] (setting [4]), -15.9% in test [1] (setting [5]) and -4.45% in test [1] (setting [2]). Also, the Potency entry with astro is “inactive”.
The matching figures for `O=C1CC[C@H](C(=O)N2CCCCC2)N1`: 5.57%, 0.144%, -19.7%, 1.57% and “inactive”.
